In PubChem BioAssay (EPA / NIEHS):
Activity calls are given as the source filed them. How the source made its calls: active means hit-call score of the fitted dose curve at least 0.9, where 1 is the maximum; inactive means score below 0.9.

Columns and labels:
[1] = read-out: Human Leukocyte Antigen - DR isotype (HLADR), HLA-DRA (gene 3122); test: BSK_3C_HLADR: BioMAP Diversity Plus: 3C Assay for Human Leukocyte Antigen - DR isotype (HLADR) Biomarker Activity (AID 2283019); conditions: primary human endothelial cells (HUVEC); actives raise or lower the signal;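 on outcome: ELISA of cell-surface HLA-DR on HUVEC 24 h after dosing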
Method in brief: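 Compound added to primary HUVEC cultures, 24 h incubation, then HLA-DR determined by ELISA; endpoint derived by bidirectional fitting relative to DMSO negative control.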

[2] = read-out: Interleukin-8 (IL8), CXCL8 (gene 3576); test: BSK_3C_IL8: BioMAP Diversity Plus: 3C Assay for Interleukin-8 (IL8) Biomarker Activity (AID 2283020); conditions: primary human endothelial cells (HUVEC); actives raise or lower the signal
Method in brief: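 HUVEC, 3C stimulation; 24 h compound exposure; IL-8 read by ELISA; gain or loss of signal fitted relative to DMSO control.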

[3] = read-out: Monokine induced gamma interferon (MIG), CXCL9 (gene 4283); test: BSK_3C_MIG: BioMAP Diversity Plus: 3C Assay for Monokine induced gamma interferon (MIG) Biomarker Activity (AID 2283021); conditions: primary human endothelial cells (HUVEC); actives raise or lower the signal
Method in brief: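 HUVEC, 3C system; 24 h chemical exposure; MIG by ELISA; bidirectional fit vs DMSO baseline.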

[4] = read-out: Matrix Metallopeptidase 1 (MMP1), MMP1 (gene 4312); test: BSK_BE3C_MMP1: BioMAP Diversity Plus: BE3C Assay for Matrix Metallopeptidase 1 (MMP1) Biomarker Activity (AID 2283024); conditions: primary human bronchial epithelial cells; actives raise or lower the signal
Method in brief: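 ELISA read-out of MMP1 in human lung bronchial epithelial primary cultures, 24 h post-dose; bidirectional curve fit vs DMSO baseline, gain or loss of signal scored.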

[5] = BSK_3C_Vis: BioMAP Diversity Plus: 3C Assay for Morphology Visualization (AID 2283025); conditions: primary human endothelial cells (HUVEC);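 further: fitted both ways so gain or loss versus DMSO counts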
Method in brief: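 HUVEC, 3C system; light microscopy of morphology at 24 h post-dose. Bidirectional fit vs DMSO baseline. Secondary readout, background-control function.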

[6] = read-out: Pselectin, SELP (gene 6403); test: BSK_4H_Pselectin: BioMAP Diversity Plus: 4H Assay for Pselectin Biomarker Activity (AID 2283026); conditions: primary human endothelial cells (HUVEC); actives raise or lower the signal
Method in brief: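 HUVEC, 24 h chemical exposure; P-selectin read by ELISA. Bidirectional curve fit vs DMSO baseline; gain or loss of signal scored.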

[7] = BSK_4H_SRB: Viability Assessment in the BioMAP Diversity Plus: 4H Assay (AID 2283027); conditions: primary human endothelial cells (HUVEC);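 further: cells exposed to compound for 24 h before staining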
Method in brief: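 Cytotoxicity readout: sulforhodamine B (0.1%) staining of total protein after 10% TCA fixation, measured at 560 nm in human umbilical vein endothelium at 24 h. DMSO set the baseline; fitting was bidirectional.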

[8] = read-out: Thrombomodulin, THBD (gene 7056); test: BSK_3C_Thrombomodulin: BioMAP Diversity Plus: 3C Assay for Thrombomodulin Biomarker Activity (AID 2283029); conditions: primary human endothelial cells (HUVEC); actives raise or lower the signal
Method in brief: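 HUVEC, 3C conditions; compound 24 h; thrombomodulin by ELISA; bidirectional curve fit vs DMSO baseline; parallel SRB total-protein staining for cytotoxicity.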

[9] = read-out: Urokinase-type plasminogen activator receptor (uPAR), PLAUR (gene 5329); test: BSK_4H_uPAR: BioMAP Diversity Plus: 4H Assay for Urokinase-type plasminogen activator receptor (uPAR) Biomarker Activity (AID 2283030); conditions: primary human endothelial cells (HUVEC); actives raise or lower the signal
Method in brief: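 Endpoint derived via bidirectional curve fitting against DMSO baseline; readout was ELISA detection of uPAR on umbilical vein endothelial cells at 24 h post-treatment, with SRB-stained parallel cultures assessing cytotoxicity.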

[10] = read-out: Vascular endothelial growth factor receptor 2 (Homo sapiens) (UniProt P35968); test: BSK_4H_VEGFRII: BioMAP Diversity Plus: 4H Assay for Vascular endothelial growth factor receptor 2 (VEGFR2) Biomarker Activity (AID 2283031); conditions: primary human endothelial cells (HUVEC); actives raise or lower the signal
Method in brief: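 In this multiplexed HUVEC system, biomarker ELISA was performed after 24 h chemical exposure. Parallel SRB staining (TCA fixation, 560 nm) tracked cytotoxicity; DMSO served as baseline.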

[11] = read-out: Human Leukocyte Antigen - DR isotype (HLADR), HLA-DRA (gene 3122); test: BSK_BE3C_HLADR: BioMAP Diversity Plus: BE3C Assay for Human Leukocyte Antigen - DR isotype (HLADR) Biomarker Activity (AID 2283032); conditions: primary human bronchial epithelial cells; actives raise or lower the signal
Method in brief: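 Primary human bronchial epithelial cells (BE3C); 24 h chemical exposure; HLA-DR by ELISA; bidirectional curve fit vs DMSO baseline.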

[12] = read-out: Interferon-gamma inducible Protein 10 (IP10), CXCL10 (gene 3627); test: BSK_BE3C_IP10: BioMAP Diversity Plus: BE3C Assay for Interferon-gamma inducible Protein 10 (IP10) Biomarker Activity (AID 2283034); conditions: primary human bronchial epithelial cells; actives raise or lower the signal
Method in brief: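 ELISA readout of IP-10 in BE3C system: primary human bronchial epithelial cells, 24 h post-dosing; bidirectional curve fit vs DMSO baseline.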

[13] = read-out: Monokine induced gamma interferon (MIG), CXCL9 (gene 4283); test: BSK_BE3C_MIG: BioMAP Diversity Plus: BE3C Assay for Monokine induced gamma interferon (MIG) Biomarker Activity (AID 2283035); conditions: primary human bronchial epithelial cells; actives raise or lower the signal;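 further: MIG protein measured by ELISA in BE3C cultures after 24 h of dosing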
Method in brief: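 hu bronchial epithelial 1° cells, 24 h cpd; MIG by ELISA; bidirectional fit, DMSO = baseline.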

[14] = read-out: Transforming growth factor beta 1 (TGFb1), TGFB1 (gene 7040); test: BSK_BE3C_TGFb1: BioMAP Diversity Plus: BE3C Assay for Transforming growth factor beta 1 (TGFb1) Biomarker Activity (AID 2283036;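 on outcome: TGF-b1 protein level measured by ELISA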); conditions: primary human bronchial epithelial cells; actives raise or lower the signal
Method in brief: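 Read-out: ELISA for TGF-b1 in primary human bronchial epithelial cultures, 24 h post-dose. Bidirectional curve fitting vs DMSO control; gain or loss of signal both scored.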

[15] = read-out: Plasminogen activator inhibitor-1 (PAI1), SERPINE1 (gene 5054); test: BSK_BE3C_PAI1: BioMAP Diversity Plus: BE3C Assay for Plasminogen activator inhibitor-1 (PAI1) Biomarker Activity (AID 2283037); conditions: primary human bronchial epithelial cells; actives raise or lower the signal
Method in brief: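 ELISA read-out of PAI-1 from human bronchial epithelial primary cells, 24 h post-dosing; bidirectional curve fit vs DMSO baseline, gain or loss of signal scored.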

[16] = read-out: urokinase plasminogen activator (uPA), PLAU (gene 5328); test: BSK_BE3C_uPA: BioMAP Diversity Plus: BE3C Assay for urokinase plasminogen activator (uPA) Biomarker Activity (AID 2283038); conditions: primary human bronchial epithelial cells; actives raise or lower the signal;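 further: uPA protein level quantified by ELISA in cell cultures; uPA read one day after compound addition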
Method in brief: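 Using confluent primary human lung bronchial epithelial cultures, we dosed chemicals, waited 24 h, then ran a uPA ELISA, fitting bidirectionally against DMSO.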

[17] = read-out: Urokinase-type plasminogen activator receptor (uPAR), PLAUR (gene 5329); test: BSK_BE3C_uPAR: BioMAP Diversity Plus: BE3C Assay for Urokinase-type plasminogen activator receptor (uPAR) Biomarker Activity (AID 2283039); conditions: primary human bronchial epithelial cells; actives raise or lower the signal;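 further: uPAR protein level measured by ELISA on the cells; cells exposed to compound for one day before measurement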
Method in brief: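 ELISA readout of uPAR on human lung primary bronchial epithelial cells, 24 h post-dosing. Bidirectional curve fit relative to DMSO vehicle baseline; gain or loss of signal both scored.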

[18] = BSK_BE3C_SRB: Viability Assessment in the BioMAP Diversity Plus: BE3C Assay (AID 2283028); conditions: primary human bronchial epithelial cells;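 further: measured 24 h after chemical dosing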
Method in brief: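 SRB total-protein staining (0.1%, after TCA fixation) of chemically dosed human bronchial epithelial primary cells at 24 h; DMSO serves as the negative control for bidirectional curve fitting.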

| Structure (SMILES) | outcome [1] | outcome [2] | outcome [3] | outcome [4] | outcome [5] | outcome [6] | outcome [7] | outcome [8] | outcome [9] | outcome [10] | outcome [11] | outcome [12] | outcome [13] | outcome [14] | outcome [15] | outcome [16] | outcome [17] | AC50 [1] | outcome [18] | AC50 [14] |
| --- | --- | --- | --- | --- | --- | --- | --- | --- | --- | --- | --- | --- | --- | --- | --- | --- | --- | --- | --- | --- |
| CCN(CC)C(=O)c1cccc(C)c1 | inactive | inactive | inactive | inactive | inactive | inactive | inactive | inactive | inactive | inactive | inactive | inactive | inactive | inactive | inactive | inactive | inactive |  |  |  |
| CCCCCOC(=O)COc1cc(N2C(=O)C3=C(CCCC3)C2=O)c(F)cc1Cl |  | inactive | inactive | inactive | inactive | inactive | inactive | inactive | inactive | inactive | inactive | inactive | inactive | inactive | inactive | inactive | inactive | 19.2 µM (active) |  |  |
| c1ccc(Nc2ccccc2)cc1 |  | inactive | inactive | inactive | inactive | inactive | inactive | inactive | inactive | inactive | inactive | inactive | inactive |  | inactive | inactive | inactive | 13.5 µM (active) | inactive | 3.97 µM (active) |
| COC(=O)c1cccc(C)c1S(=O)(=O)NC(=O)Nc1nc(OCC(F)(F)F)nc(N(C)C)n1 | inactive | inactive | inactive | inactive | inactive | inactive | inactive | inactive | inactive | inactive | inactive | inactive | inactive | inactive | inactive | inactive | inactive |  | inactive |  |
| CN(C)C(=O)Nc1ccc(Cl)c(Cl)c1 | inactive | inactive | inactive | inactive | inactive | inactive | inactive | inactive | inactive | inactive | inactive | inactive | inactive | inactive | inactive | inactive | inactive |  | inactive |  |
| CCCOC(=O)c1ccc(C(=O)OCCC)nc1 | inactive | inactive | inactive | inactive | inactive | inactive | inactive | inactive | inactive | inactive | inactive | inactive | inactive | inactive | inactive | inactive | inactive |  | inactive |  |
